Hit rate of the full screen: of about 1,400 compounds, about 560 (40%) were called active. So high a share suggests a set chosen from earlier hits. This is one part of the list. Unmarked numbers belong to inactive results.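 Rule for the calls: active = mean inhibition over duplicate tests at 10 µM above 50%; inactive = the rest.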
Assay: ASC/caspase-1 reporter retest in S. cerevisiae at one dose, specificity check for NALP1 project (AID 488857)
Conditions: S. cerevisiae ASC/Caspase-1, beta-galactosidase luminescence, 24 h; at 10 µM; active compounds read high
`CCCc1cc(C(=O)Nc2ccc(F)cc2F)no1` gave an inhibition of 46.5%.
`CCCCN(Cc1ccccc1)C(=O)C1CCN(Cc2sccc2C)CC1` gave an inhibition of 45.2%.
With `CCOc1nnc(C)c2c(C)n(-c3cccc(Cl)c3)nc12` the inhibition was 28.1%.
Molecule `O=C(Nc1nc(-c2ccccn2)cs1)c1ccc(Cl)s1` has an inhibition of 46.2%.
In the case of `OC(CNCCc1ccc(C(F)(F)F)cc1)COc1cccc2ccccc12` (stereo unspecified), the inhibition is reported as 59.9% (active).
In the case of `COc1cc2c(cc1NC(=S)Nc1ccccc1C)oc1ccccc12`, the inhibition is reported as 45.5%.
In the case of `CCOC(=O)c1sc(=S)n(-c2ccc(OC)cc2)c1C`, the inhibition is reported as 48.9%.
Molecule `CC(C)c1nc2sc3c(=O)[nH]c(=S)[nH]c3c2c2c1CCC2` has an inhibition of 32%.
In the case of `O=c1sc(Nc2ccccc2)nc2ccsc12`, the inhibition is reported as 77.2% (active).
In the case of `CCOC(=O)/C(=N\Nc1ccc(Cl)cc1)c1csc(Nc2ccccc2)n1`, the inhibition is reported as 31.7%.
With `CC1=C/C(=N\OS(=O)(=O)c2ccccc2)C(C(C)C)=CC1=O` the inhibition was 91.2% (active).
With `CCc1cccc2c(C(=O)CSc3nncn3-c3ccc(OC)cc3)c[nH]c12` the inhibition was 38.1%.
`Cc1cc2ccccc2n1CCNCc1c(C(=O)N2CCOCC2)nc2ccccn12` showed an inhibition of 21.8%.
`O=C1/C(=C\c2cccnc2)CN(Cc2ccccc2)C/C1=C\c1cccnc1` gave an inhibition of 30.4%.
In the case of `O=C(Nc1ccc2oc(-c3ccccc3)nc2c1)c1ccco1`, the inhibition is reported as 96.3% (active).
Molecule `CN(C)Cc1ccccc1Sc1ccccc1Br` has an inhibition of 49%.
For `O=C(/C=C/c1ccccc1Cl)c1ccc[nH]1`, the inhibition was 67.8% (active).
`O=C(c1ccc(S(=O)(=O)c2ccccc2)cc1)N1CCCCCC1` gave an inhibition of 31.9%.
In the case of `CC1CCCN(CCOCCSc2ccccc2)C1` (stereo unspecified), the inhibition is reported as 53% (active).
With `Cc1nn(-c2ccccc2)c(Cl)c1/C=C(\C#N)C(=O)NC(C)C` the inhibition was 68.6% (active).
For `CC(C)C(=O)Nc1ccc(Nc2ccccc2)cc1`, the inhibition was 68.2% (active).
For `CCCCCC(=O)Nc1ccc2oc(-c3cccnc3)nc2c1`, the inhibition was 58.5% (active).
With `COc1ccc2[nH]c3c(C)c4ccncc4c(C)c3c2c1` the inhibition was 98.8% (active).
With `CCN(C(=O)[C@@H]1CCCN1C(=O)c1cccs1)c1nc2cc(Cl)ccc2s1` the inhibition was 62.6% (active).
`COc1ccccc1CN(Cc1nc2ccccc2c(=O)[nH]1)C(=O)Nc1ccccc1` showed an inhibition of 46.4%.
For `Cc1occc1C(=O)Nc1c(F)c(F)c(F)c(F)c1F`, the inhibition was 38.6%.
For `COc1ccc(-c2csc(N3C(=O)C4C5c6ccccc6C(c6ccccc65)[C@@H]4C3=O)n2)cc1` (stereo partly specified), the inhibition was 34.7%.
`CCOC(=O)C1(Cc2ccc(OC)cc2)CCN(C(=O)CCc2cnccn2)CC1` gave an inhibition of 20.9%.
With `CCOC(=O)c1c(C)[nH]c2c1-c1ccccc1C(=O)C2=O` the inhibition was 26.6%.
For `Nc1nc(NCc2ccco2)nc(N2CCCCCC2)c1[N+](=O)[O-]`, the inhibition was 62.4% (active).
Molecule `CCn1c(=O)cc(SCC(=O)N2CCN(C3CCCCC3)CC2)c2ccccc21` has an inhibition of 29.9%.
